TSHR agonist: qHTS Assay for Agonists of the Thyroid Stimulating Hormone Receptor | AID 926, 2007 | 73,000 tested, 0.48% active | Thyrotropin receptor (Homo sapiens), P16473 | Potency, µM (top dose mostly 57.1 µM), hits mostly activators | HEK293-CNG-TSHR cells (CNG channel as cAMP sensor), membrane potential dye, cAMP; active = well fitted activation curve with a large enough effect in the main read-out, with a control signal flat, not every such curve was filed as active; inconclusive = small, poorly fitted or top-dose-only effect, or a change in a side signal; inactive = no such curve, though single readings can be large or run the other way; reference of the percent scale not stated here;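 also: the control signal comes from parental cells without the receptor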
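cAMP rise detected as CNG-channel membrane depolarization by fluorescent dye (emission 590 nm), 30 min after compound, following 60 min dye loading containing 100 uM RO 20-1724 at room temperature. Cells: TSHR/CNG HEK 293, with parental CNG HEK 293 as control.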
Bst PK mod: Pyruvate Kinase. 51,000 tested, 1.2% active. Potency, µM. purified pyruvate kinase, luminescence ATP production; ribose 5-phosphate activator present at AC10; in the data active = potency below about 11 µM; inconclusive = mostly about 12 µM to 25 µM;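 the screen sought inhibitors and activators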
Tau fil binding: qHTS Assay for Tau Filament Binding; Microtubule-associated protein tau (Homo sapiens), P10636; recombinant tau filaments, thioflavin S fluorescence, 15 h; filaments grown with octadecylsulfate alongside compound; Potency, µM (doses to about 57.1 µM); 71,000 tested, 2% active; AID 596, 2007;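 also: actives lower thioflavin S fluorescence by blocking filaments or displacing dye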
Target sequence (P10636 whole entry, looked up): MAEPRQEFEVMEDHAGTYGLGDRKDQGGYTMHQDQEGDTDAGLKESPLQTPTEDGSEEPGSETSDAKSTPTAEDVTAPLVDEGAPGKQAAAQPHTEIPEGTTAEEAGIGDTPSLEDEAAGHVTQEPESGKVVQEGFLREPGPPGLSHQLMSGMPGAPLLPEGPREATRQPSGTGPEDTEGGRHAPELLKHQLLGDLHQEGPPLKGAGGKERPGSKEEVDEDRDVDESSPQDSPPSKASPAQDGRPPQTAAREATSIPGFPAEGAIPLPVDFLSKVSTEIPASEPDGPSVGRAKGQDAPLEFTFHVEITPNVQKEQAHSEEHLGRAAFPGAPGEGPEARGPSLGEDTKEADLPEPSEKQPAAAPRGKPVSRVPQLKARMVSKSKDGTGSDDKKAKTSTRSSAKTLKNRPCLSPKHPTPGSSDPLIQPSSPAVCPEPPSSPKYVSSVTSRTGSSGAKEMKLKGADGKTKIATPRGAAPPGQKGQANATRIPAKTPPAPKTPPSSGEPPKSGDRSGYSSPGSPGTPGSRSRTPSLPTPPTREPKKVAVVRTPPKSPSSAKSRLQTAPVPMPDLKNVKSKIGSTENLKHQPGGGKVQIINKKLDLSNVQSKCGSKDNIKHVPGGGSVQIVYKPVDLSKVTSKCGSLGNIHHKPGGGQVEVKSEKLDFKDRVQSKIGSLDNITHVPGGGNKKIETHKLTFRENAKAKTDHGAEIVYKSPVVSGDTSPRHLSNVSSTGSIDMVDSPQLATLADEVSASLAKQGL
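ThS-based fibril read: tau 1 uM final, inducer ODS 30 uM final, 37 C for 15 h, ex 450/em 510 nm.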
ERK AVP inh: qHTS Assay for Inhibitors of the ERK Signaling Pathway using a Homogeneous Screening Assay; HEK293-V1b, vasopressin-stimulated pERK AlphaScreen; Potency, µM (titrated, usually from 57.5 µM), actives largely listed as inhibitors; 72,000 tested, 0.99% active; AID 995, 2007; also: nearly all actives have a fitted effect of over 55% in size
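HEK293 cells stably expressing V1b receptor, preincubated 30 min at 37 °C with compound, then stimulated 5 min with 25 nM vasopressin. Phospho-ERK by AlphaScreen SureFire after 5 h RT; normalized to DMSO and vasopressin; AC50 by Hill fit.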
HEK293 cAMP cs: qHTS Assay for Agonists of the Thyroid Stimulating Hormone Receptor: Activators of Intracellular cAMP Concentrations in Parental HEK 293; AID 938, 2007; Potency, µM (highest dose often 57.1 µM), most hits filed as activators; parental HEK293 CNG cAMP sensor, membrane potential fluorescence; 73,000 tested, 2.5% active; also: nearly all actives have a fitted effect of over 55% in size
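Parental HEK 293 cells stably expressing a modified CNG channel (no TSHR) report cAMP rise as membrane depolarization. Membrane potential dye with 100 uM RO 20-1724 was loaded for 60 min at room temperature, then compound added for 30 min; fluorescence read at 590 nm.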
FLuc inh: qHTS Assay for Inhibitors of Firefly Luciferase; Potency, µM (highest dose often 57.1 µM), actives largely listed as inhibitors; 72,000 tested, 2.2% active; Luciferin 4-monooxygenase (Photinus pyralis), P08659; purified firefly luciferase, luminescence, 8 min; AID 411, 2009; also: nearly all actives have a fitted effect of over 40% in size
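Inhibition of light generation by firefly luciferase from ATP and luciferin was profiled with concentration-response curves per sample, ATP held at 10 uM within the enzyme's linear range. Plates were read by luminescence after an 8-minute ambient incubation.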
Each line names hits and unclear results; the compound was inactive in the other large screens; ! = not confirmed by another sample. This is a sample that favours compounds with a hit; in the whole collection about 7.2% have one here. Unless noted, calls follow the shape of the dose curve; as a rule, active = well fitted curve in the direction sought with a large enough effect; inconclusive = small, poorly fitted or top-dose-only effect, or another doubt; inactive = no such curve, though single readings can be large; an effect the other way counts as inactive or inconclusive.

Cn1c(=O)[nH]c(=O)c2c1nc(N1CCCC1)n2CCCSc1nc2ccccc2o1	none
CCOC(=O)Nc1ccc2c(c1)N(C(=O)N(C)C)c1ccccc1CC2	TSHR agonist inconclusive, HEK293 cAMP cs inconclusive (no result: Bst PK mod)
COc1cccc(-c2nc(-c3ccccc3)no2)c1	Bst PK mod 9, FLuc inh 10µM
COc1ccc(NC(=O)N2CC[C@@]3(CCCN(C(=O)c4ccco4)C3)C2)cc1	none (no result: Bst PK mod)
CC(=O)OC(C)(C)N=Nc1ccc(Br)cc1	none (no result: TSHR agonist, Bst PK mod, ERK AVP inh)
COc1ccc(CCNC(=O)c2ccc3nc(-c4ccco4)c(-c4ccco4)nc3c2)cc1OC	Tau fil binding 3.2µM, ERK AVP inh 20µM
O=S(=O)(c1ccccc1)N1CCC2(CCN(C(c3ccccc3)c3ccccc3)CC2)CC1	none (no result: Bst PK mod)
CS(=O)(=O)Nc1cccc(-c2cc(Nc3ccccc3)ncn2)c1	none (no result: TSHR agonist, Bst PK mod)
CCOCCCNc1ncnc2c1[nH]c1ccccc12	TSHR agonist inconclusive, ERK AVP inh 40µM, HEK293 cAMP cs inconclusive (no result: Bst PK mod)
CN(C)c1ccc(-c2nc(-n3ccnc3)c3ccccc3n2)cc1	TSHR agonist inconclusive, Tau fil binding inconclusive, FLuc inh inconclusive (no result: Bst PK mod)
CC(=O)c1ccc(C2C=CC(O)C(CO)O2)cc1 (stereo not given)	none (no result: Bst PK mod, Tau fil binding, FLuc inh)
O=C(O)c1ccccc1-c1ccccc1C(=O)Nc1ccc2c(c1)Cc1cc(F)ccc1-2	none (no result: Bst PK mod)
COc1ccc(Nc2nc(-c3sc(N)nc3C)cs2)cc1	TSHR agonist inconclusive, Tau fil binding 13µM, HEK293 cAMP cs inconclusive
COc1ccccc1N1CCN(C(c2ccc(C)cc2)c2nnnn2C(C)C)CC1 (stereo not given)	TSHR agonist inconclusive, HEK293 cAMP cs 16µM
O=C1OCC2=C1C(c1ccc3c(c1)OCO3)Sc1ccccc1N2 (stereo not given)	ERK AVP inh 20µM
O=C(CCCOc1ccc(Cl)cc1Cl)N1CCN(c2ccccn2)CC1	TSHR agonist inconclusive, ERK AVP inh 39.8µM, HEK293 cAMP cs inconclusive
COc1ccc(-c2nnc(SCC(=O)N3CCc4ccccc4C3)o2)cc1	TSHR agonist inconclusive, Bst PK mod inconclusive, HEK293 cAMP cs 25µM
CCCc1cc(COC)c(C#N)c(=O)[nH]1	none (no result: Bst PK mod)
Cc1cccc(-n2nnnc2SCn2nnc3ccccc3c2=O)c1	TSHR agonist inconclusive, HEK293 cAMP cs 25.1µM
Cc1cc(NCCCn2ccnc2)n2nc(-c3ccc(F)cc3)cc2n1	Bst PK mod inconclusive, FLuc inh 13µM
CC(C)[C@@H](CC(=O)N[C@@H]1CCNC[C@H]1C(=O)N[C@H](CC(=O)N[C@@H](CCC(=O)O)CC(=O)O)Cc1ccccc1)NC(=O)C[C@H](Cc1ccccc1)NC(=O)[C@@H]1CNCC[C@H]1N	none (no result: TSHR agonist, Bst PK mod, ERK AVP inh, FLuc inh)
COc1ccc(NC(=O)c2sc(SC)nc2N)cc1	none (no result: Bst PK mod)
CC(C)CN1CCCC2(CCN(C(=O)c3cccn3C)CC2)C1	TSHR agonist inconclusive, HEK293 cAMP cs inconclusive (no result: Bst PK mod)
COc1ccc(C(=O)N2CCC3(CCCN(Cc4nccs4)C3)CC2)cc1	TSHR agonist inconclusive, HEK293 cAMP cs inconclusive (no result: Bst PK mod)
CCOc1ccc(-n2c(SCc3nc(-c4cccs4)no3)nnc2-c2ccncc2)cc1	TSHR agonist inconclusive, HEK293 cAMP cs 3.2µM
CSc1nsc(SCC(=O)N2CCc3ccccc32)n1	TSHR agonist inconclusive, HEK293 cAMP cs 25µM
O=C1c2ccccc2-c2ccc(N(Cc3ccc(Br)cc3)Cc3ccc(Br)cc3)cc21	Tau fil binding 0.63µM, ERK AVP inh 4µM (no result: Bst PK mod)
COc1cc(C(=O)OC(C)C(=O)N2CCc3ccccc3C2)ccc1OCC(=O)N1CCOCC1 (stereo not given)	Bst PK mod 11
C=CC[C@@H]1C=C[C@@H](O/N=C(/C)CCC(=O)OC[C@@H]2O[C@H](C#Cc3ccccc3)C=C[C@@H]2Oc2ccc(C)cc2)[C@@H](CO)O1	none (no result: Bst PK mod, Tau fil binding)
COC(=O)c1cc2sc(Cl)cc2n1CC(=O)N1CCCc2ccccc21	TSHR agonist inconclusive, HEK293 cAMP cs inconclusive
CC1(c2ccc3noc(-c4ccc(Cl)cc4)c3c2)OCCO1	TSHR agonist inconclusive, Bst PK mod inconclusive, Tau fil binding inconclusive, ERK AVP inh 15.8µM, HEK293 cAMP cs inconclusive
O=C(O)c1cc(NS(=O)(=O)c2ccc3ccccc3c2)ccc1O	none (no result: Bst PK mod, Tau fil binding, ERK AVP inh, FLuc inh)
O=C(COc1ccc(Cl)cc1Cl)N1CCCCCC1	TSHR agonist inconclusive, HEK293 cAMP cs 3.98µM (no result: Bst PK mod)
CCCn1c(=O)c(C)cn2nc(N)nc12	Tau fil binding inconclusive (no result: Bst PK mod)
CCCn1nnnc1SCC(=O)NCc1cccs1	none
O=C(c1cc2nc(-c3ccco3)cc(C(F)(F)F)n2n1)N1CCN(c2ccccc2)CC1	TSHR agonist inconclusive, Tau fil binding 10µM (no result: Bst PK mod)
O=C(N[C@@H](c1ccccc1)[C@@H]1C[C@H]1C(=O)NCc1ccccc1)OCc1ccccc1	TSHR agonist inconclusive, HEK293 cAMP cs 13µM (no result: Bst PK mod, FLuc inh)
CCC1CCCCN1C(=O)Cn1c(C(=O)OC)cc2ccsc21 (stereo not given)	TSHR agonist inconclusive, HEK293 cAMP cs 25µM
CCOC(=O)OCC1OC(C#Cc2ccc(F)cc2F)C=CC1OC(=O)OCC (stereo not given)	none (no result: Bst PK mod, Tau fil binding, FLuc inh)
Cc1cc(C)c2nc3s/c(=C/c4ccc5c(c4)n(C)c(=O)n5C)c(=O)n3c2c1	Tau fil binding 25µM
c1ccc2sc(-c3ccc4c(c3)OCO4)nc2c1	FLuc inh 1.58µM (no result: Bst PK mod)
N[C@H](CCCC(=O)O)C(=O)O	none (no result: TSHR agonist, Bst PK mod)
COc1ccc(CC(=O)Nc2ccc(-c3noc(-c4cccc(OC)c4)n3)cc2)cc1	none
COC(=O)c1ccc(-c2nc(-c3cccs3)no2)cc1	FLuc inh 1.6µM (no result: Bst PK mod)
O=C(CSc1nc2cccnc2n1Cc1ccccc1)NCc1ccco1	TSHR agonist inconclusive, ERK AVP inh inconclusive, HEK293 cAMP cs 6.3µM
Cc1cccc(CNc2ccnc(-c3ccccc3CN(C)C)n2)c1	TSHR agonist inconclusive, HEK293 cAMP cs 5.01µM (no result: Bst PK mod)
CC(C)CO/N=C1/C[C@@H](O)[C@@H](O)[C@@H]2[C@@H]3C(=O)N([C@@H](C)c4ccccc4)C(=O)[C@H]3CC[C@H]12	none (no result: TSHR agonist, Bst PK mod, Tau fil binding)
O=c1c(CCc2ccccc2)nc2cnc(Oc3ccccc3)nc2n1C1CC1	TSHR agonist inconclusive, HEK293 cAMP cs inconclusive (no result: Bst PK mod)
Cc1ccc(-c2nc(C(=O)NC3CCCCCC3)no2)cc1	TSHR agonist inconclusive, HEK293 cAMP cs 20µM (no result: Bst PK mod)
Cn1c(=O)[nH]c(=O)c2c1nc(Br)n2CCCSc1nc2ccccc2o1	TSHR agonist inconclusive, ERK AVP inh 31.6µM, HEK293 cAMP cs inconclusive
C(=N\n1cnnc1)/c1ccc2ncccc2c1	Tau fil binding 13µM
O=C(COC(=O)c1c2c(nc3ccccc13)CCCC2)Nc1ccc2c(c1)OCO2	TSHR agonist inconclusive, Tau fil binding 16µM, ERK AVP inh inconclusive, HEK293 cAMP cs inconclusive (no result: Bst PK mod)
CC(C)(C)N1C(=O)[C@H]2[C@@H]3[C@H](O)[C@H](O)CC(=O)[C@H]3CC[C@H]2C1=O	none (no result: Bst PK mod, Tau fil binding)

Source: PubChem
